Screening results as filed in PubChem BioAssay.
PG9 binder = binders of HIV-1 gp120 antibody PG9, primary screen, biochemical, TR-FRET; HIV-1 gp120 / PG9 antibody interaction; TR-FRET gp120-PG9 antibody binding; inhibition, % at 6.7 µM; 0.43% of 360,000 active; in the data active means inhibition above about 8.5%
MsrA inh = bovine MsrA enzyme inhibitors, primary screen, biochemical, absorbance, HTS. inhibition, % at 15.5 µM. 0.75% of 360,000 active. purified bovine MsrA, absorbance read-out. Methionine sulfoxide reductase A (Bos taurus). AID 651718, 2012; in the data active means inhibition above about 4.5%
bovine MsrA act = bovine MsrA enzyme activators, primary screen, biochemical, absorbance, HTS. purified bovine MsrA, absorbance read-out. 0.3% of 360,000 active. Methionine sulfoxide reductase A (Bos taurus). activation, % at 10.6 µM; in the data active means activation above about 7.5%
rCAG binder = binders of r(CAG) RNA repeats, primary screen, biochemical, fluorescence; inhibition, % at 3 µM; r(CAG) RNA repeat, TO-PRO-1 dye displacement fluorescence; 1.3% of 370,000 active;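 active means inhibition above the plate cutoff, the mean of all test compounds on that plate plus 3 SD, cut at about 35% in these data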;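 further: higher means more dye released from RNA so lower well fluorescence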
HGIII-sPLA2 inh = human group III sPLA2 inhibitors, primary screen, biochemical, QFRET, BODIPY PC-A2 liposome substrate; Group 3 secretory phospholipase A2 (Homo sapiens), Q9NZ20; QFRET BODIPY PC-A2 liposome hydrolysis, fluorescence; inhibition, % at 12.2 µM; 0.56% of 370,000 active; AID 743126, 2013;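 active means inhibition above mean plus 3 SD of compounds lying within the high and low control bounds, cut at about 19% in these data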
Target sequence (Q9NZ20 whole entry, looked up): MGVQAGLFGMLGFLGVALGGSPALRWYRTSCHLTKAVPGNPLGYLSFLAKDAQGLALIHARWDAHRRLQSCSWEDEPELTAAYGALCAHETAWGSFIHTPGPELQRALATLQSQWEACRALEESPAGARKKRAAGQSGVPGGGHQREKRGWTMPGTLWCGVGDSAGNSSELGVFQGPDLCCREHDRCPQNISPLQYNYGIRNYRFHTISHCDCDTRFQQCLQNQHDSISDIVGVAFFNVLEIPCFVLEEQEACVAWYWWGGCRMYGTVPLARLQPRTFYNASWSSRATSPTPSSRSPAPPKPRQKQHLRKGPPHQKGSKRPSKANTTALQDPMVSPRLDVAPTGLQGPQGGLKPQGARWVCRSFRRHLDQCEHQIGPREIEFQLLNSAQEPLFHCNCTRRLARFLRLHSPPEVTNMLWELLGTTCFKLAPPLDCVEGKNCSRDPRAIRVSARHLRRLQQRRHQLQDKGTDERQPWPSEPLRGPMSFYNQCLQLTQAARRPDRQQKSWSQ
PG9 bind confirm = binders of anti-gp120 antibody PG9, confirmation, biochemical, TR-FRET. TR-FRET PG9 antibody binding. 90% of 1,500 active. shares compounds with PG9 binder. inhibition, % at 6.7 µM; in the data active means inhibition above about 9%
PGV04 counter = binders of control antibody PGV04, counter-screen for PG9 antibody binder project, biochemical, TR-FRET, distinct HIV envelope site | shares compounds with PG9 binder | TR-FRET PGV04 antibody-gp120 binding | inhibition, % at 6.7 µM | 95% of 1,500 active; in the data active means inhibition above about 9.5%
PG9 bind DR = small-molecule binders of antibody PG9, dose response, biochemical, TR-FRET, HIV-1 gp120 antibody. shares compounds with PG9 binder. TR-FRET PG9 antibody-gp120 binding inhibition. IC50, µM. 95 tested, under 10 active. AID 651848, 2012; in the data active means IC50 below about 10 µM
PGV04 DR counter = binders of control antibody PGV04, dose response, counter-screen for PG9 antibody binder project, biochemical, TR-FRET, distinct HIV envelope site; shares compounds with PG9 binder; TR-FRET binding to control antibody PGV04; IC50, µM; 20% of 95 active
PG126 DR counter = binders of control antibody PG126, dose response, counter-screen for PG9 antibody binder project, biochemical, TR-FRET, distinct HIV envelope site. IC50, µM. TR-FRET binding to antibody PG126, counterscreen. shares compounds with PG9 binder. 20% of 95 active
Of the large screens only hits and unclear results are named; the others gave an inactive call (follow-up assays come after a bar, where shown). Only some compounds are listed: those with a hit (about 3.2% of all), similar ones and a draw of the others. Unless noted, no stated cut-off is given here; in the data, active means IC50 below about 9 µM; inactive means the rest.

CCc1nnc(NC(=O)c2ccc(Cl)c(S(=O)(=O)N3CCc4ccccc4C3)c2)s1	PG9 binder 20.3 | PG9 bind confirm 24.1 | PGV04 counter 34.3
Cc1nc(N2CCC(C)CC2)c2c(C)c(C(=O)Nc3ccc(C(F)(F)F)cc3)sc2n1	PG9 binder 42 | PG9 bind confirm inactive | PGV04 counter 11
COc1ccc2c(c1)[C@@]1(NCCc3c1[nH]c1ccc(OC)cc31)C(=O)N2	none (no result: PG9 binder, MsrA inh, bovine MsrA act)
O=C(c1ccccc1)N1CCC(c2nc(-c3ccc(S(=O)(=O)N4CCOCC4)cc3)no2)CC1	none
COc1ccccc1OCC(=O)NNC(=S)NC(=O)c1ccco1	none
CCOC(=O)CC[C@H]1CC[C@]2(CCCN(C(=O)c3ccccc3)C2)O1	none (no result: PG9 binder, MsrA inh, bovine MsrA act)
CCCC1CCC2(CCCN2CCOC(=O)Nc2ccccc2C)CC1 (centres undefined)	none (no result: PG9 binder, MsrA inh, bovine MsrA act, rCAG binder)
C[C@@H]1CN([C@H](C)CO)C(=O)CCCn2cc(nn2)CO[C@H]1CN(C)C(=O)C1CC1	none
CC(C)C[C@H]1COc2cc(N3CCSCC3)ccc2S(=O)(=O)N1C	none (no result: PG9 binder, MsrA inh, bovine MsrA act)
COC(=O)[C@@]12CCCCC3=C1N(CCC3)C(=O)[C@H]2CC(=O)NCc1cccc(C(F)(F)F)c1	none (no result: PG9 binder, MsrA inh, bovine MsrA act)
N#Cc1c(-c2ccco2)nc(SCc2ccc(F)cc2)[nH]c1=O	PG9 binder 32.6, rCAG binder 49.9 | PG9 bind confirm 32.8 | PGV04 counter 37.0
CCOc1ccc2c(c1)C(C)=CC(C)(C)N2S(=O)(=O)c1ccc(F)cc1	none
CCCn1cnc2c(sc3nc4c(cc32)CSC(C)(C)C4)c1=O	none
Fc1cccc(Cn2ccc3ccc(-c4ccc5ccn(Cc6ccccc6)c5c4)cc32)c1	none (no result: PG9 binder, MsrA inh, bovine MsrA act)
O=C1N(Cc2cccc(Cl)c2)C[C@@H]2C[C@@H](c3cccn3-c3cccnc3)N3CCC[C@@]123	PG9 binder 17.4 | PG9 bind confirm 10.4 | PGV04 counter 19.4
CCOC(=O)Nc1ccc2c(COC(=O)CNS(=O)(=O)c3cccc(Br)c3)cc(=O)oc2c1	PG9 binder 39 | PG9 bind confirm 32 | PGV04 counter 37
COc1ccc(NC(=O)CSc2nnc(-c3cccs3)o2)cc1Cl	none (no result: PG9 binder, MsrA inh, bovine MsrA act)
Cc1cccc(Nc2nn3c(=O)c4ccccc4nc3s2)c1	PG9 binder 27.5 | PG9 bind confirm 62.4 | PGV04 counter 68.5
O=C(COc1ccccc1)Nc1nc2cc3c(cc2s1)OCO3	PG9 binder 21 | PG9 bind confirm 33 | PGV04 counter 46
COc1ccc2[nH]c3c(c2c1)CCN[C@]31C(=O)Nc2ccccc21	none (no result: PG9 binder, MsrA inh, bovine MsrA act)
Brc1ccc(-c2nn3c(-c4ccco4)nnc3s2)o1	PG9 binder 16.2 | PG9 bind confirm 20.0 | PGV04 counter 37.3
O=C(COc1ccc(Cl)cc1Cl)Nn1c(=S)[nH]c2ncccc2c1=O	none
CCOC(=O)c1c(C)[nH]c(C(=O)CSc2nccc(C)n2)c1C	PG9 binder 21.9 | PG9 bind confirm 24.0 | PGV04 counter 40.8
Nn1c(=S)[nH]c2sc3c(c2c1=O)CCCC3	PG9 binder 9.7 | PG9 bind confirm 10.1 | PGV04 counter 9.4 | PG9 bind DR inactive | PGV04 DR counter inactive | PG126 DR counter inactive
CC(CCc1ccccc1)NC(=O)COC(=O)c1cccnc1Cl (centres undefined)	none
O=C(CSc1ncnc2c1oc1ccccc12)Nc1cccc(Cl)c1	PG9 binder 81 | PG9 bind confirm 81 | PGV04 counter 94
Cc1sc2ncnc(N3CCC(C(=O)Nc4nnc(CC(C)C)s4)CC3)c2c1C	PG9 binder 14 | PG9 bind confirm 42 | PGV04 counter 54
CC(=O)Nc1cccc(C(C)C2=CCCCC2)c1 (centres undefined)	none (no result: PG9 binder, MsrA inh, bovine MsrA act)
COc1ccc(/C=N/Nc2ncnc(Cl)c2N)cc1OC	none
O=C(Nc1cccc(C(F)(F)F)c1)OCCCN1CCC2(CCC(c3ccccc3)CC2)C1=O (centres undefined)	none (no result: PG9 binder, MsrA inh, bovine MsrA act)
CC(=O)c1cccc(N/C=C\c2nnnn2-c2ccc(F)cc2)c1	PG9 binder 16.6 | PG9 bind confirm 10.8 | PGV04 counter 19.8
COC(=O)c1cc(Br)c(=O)n(-c2ccc(OC)cc2)c1	PG9 binder 9.9 | PG9 bind confirm 16.8 | PGV04 counter 21.9
O=C(NNc1nc2cc3c(cc2s1)OCCO3)c1ccc(F)cc1	none
CCOC(=O)C1CCN(C(=O)COC(=O)CNC(=O)c2sc3ccccc3c2Cl)CC1	PG9 binder 10.0 | PG9 bind confirm 11.6 | PGV04 counter 16.4
O=C(c1sccc1Cl)N1CCC(n2nnc3ncccc32)CC1	none (no result: PG9 binder, MsrA inh, bovine MsrA act)
CC(=O)c1c(C)[nH]c(C(=O)Nc2ccc(C)c(S(=O)(=O)Nc3ccc(C)cc3C)c2)c1C	PG9 binder 10.6 | PG9 bind confirm 13.2 | PGV04 counter 15.6
COc1ccc(CCNC(=O)CSc2nc(-c3ccco3)cc(C(F)(F)F)n2)cc1OC	none
COc1cccc(CN(c2ccc3c(c2)CCC3)S(=O)(=O)c2ccc(-n3cnnn3)c(OC)c2)c1	none
O=C(CCc1nc2sc3c(c2c(=O)[nH]1)CCCC3)Nc1cccc(Cl)c1	PG9 binder 36 | PG9 bind confirm 28 | PGV04 counter 38
COC(=O)[C@]12C[C@H](CC(=O)NCc3ccc(OC)c(OC)c3)C(=O)N(Cc3ccc4c(c3)OCO4)C1=C[C@H](C(C)C)O[C@@H]2C1CC1	none (no result: PG9 binder, MsrA inh, bovine MsrA act)
Cc1nc(SCC(=O)Nc2ccccc2Cl)c2c(C)c(C)sc2n1	PG9 binder 18.9 | PG9 bind confirm 12.1 | PGV04 counter 17.2
CC(Sc1cccc2cccc(C(=O)O)c12)C(=O)O (centres undefined)	none
CCc1ccccc1NC(=O)CNC(=O)CCc1nc2sc3c(c2c(=O)[nH]1)CCCC3	PG9 binder 19 | PG9 bind confirm 21 | PGV04 counter 38
Cc1nn(-c2ccccc2)c2sc(C(=O)NNC(=O)COc3cccc4ccccc34)cc12	PG9 binder 10 | PG9 bind confirm 11 | PGV04 counter 20
Cc1c(CCC(=O)O)c(=O)oc2cc(OCc3cccc(F)c3)ccc12	none
